From PubChem BioAssay (NCATS) come the findings set out here.

Test [1] deals with Cellular tumor antigen p53 (Homo sapiens) (UniProt P04637). Description: Primary qHTS for small molecule compounds that upregulate eGFP-tagged delta133p53alpha (in N-terminal) cells. (AID 2060322).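 Note: cells pre-induced with doxycycline then dosed without doxycycline; series mostly up to about 56 µM; 0% = DMSO vehicle and 100% = reference activator; nearly all actives have a fitted effect of over 75% in size.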 The settings on record: NCI-H358 eGFP-delta133p53alpha fluorescence, 24 h; activation: hits give high values. The procedure, abridged: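 NCI-H358 cells pre-induced 24 h with 10 ng/ml doxycycline for eGFP-delta133p53alpha, plated dox-free and exposed 24 h at 37C to titrated compounds. Fixed, Hoechst-stained; gated GFP peak intensity by laser scanning cytometry, normalized to DMSO (0%) and 57.5 uM 5-azacytidine (100%).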
Cellular tumor antigen p53 (Homo sapiens), sequence (P04637 whole entry, looked up): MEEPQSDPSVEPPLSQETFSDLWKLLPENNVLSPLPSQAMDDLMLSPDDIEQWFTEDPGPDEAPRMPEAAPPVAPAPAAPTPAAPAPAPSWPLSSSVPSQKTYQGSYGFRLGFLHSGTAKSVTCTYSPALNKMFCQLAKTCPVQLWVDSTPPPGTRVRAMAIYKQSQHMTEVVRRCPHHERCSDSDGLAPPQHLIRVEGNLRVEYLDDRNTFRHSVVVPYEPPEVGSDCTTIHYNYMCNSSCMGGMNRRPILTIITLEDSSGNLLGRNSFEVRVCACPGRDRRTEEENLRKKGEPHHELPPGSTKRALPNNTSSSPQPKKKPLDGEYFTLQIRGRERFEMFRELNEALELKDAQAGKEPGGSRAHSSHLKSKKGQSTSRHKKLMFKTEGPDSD
In general terms: qHTS replaces the single test concentration by a dilution series.

Test [2] can be described thus: BET inhibitor-based combinations targeting novel dependencies in MECOM-rearranged (r) AML: SET-2 cell line (AID 2202231).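 For viability: plate controls were DMSO treated cells for no effect and wells without cells for full effect.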 Note: nearly all actives have a fitted effect of over 35% in size. Note: potency is the fitted concentration of half-maximal effect. The settings on record: SET-2 AML cells viability, CellTiter-Glo luminescence, 48 h; viability: hits give low values, concentration not given here. The procedure, abridged: (§1)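 AML cell lines seeded at 500 cells/well, treated with 11-point dose curves for 48 h. Viability by CellTiter-Glo luminescence, normalised to DMSO and empty wells; activity expressed as AUC and per-cell-line Z-transformed AUC.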

A short description of test [3]: BET inhibitor-based combinations targeting novel dependencies in MECOM-rearranged (r) AML: OCI-AML3 cell line (AID 2202232).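 For viability (% of control): series mostly up to about 46 µM; plate controls were DMSO vehicle wells for no effect and wells without cells for full effect.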 Note: nearly all actives have a fitted effect of over 35% in size. Note: potency is the fitted concentration of half-maximal effect. The following applies: Potency: OCI-AML3 viability. A digest of the protocol:
as §1

Test [4] is described as follows: BET inhibitor-based combinations targeting novel dependencies in MECOM-rearranged (r) AML: MV-4-11 cell line (AID 2202233).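 For viability, % of control: plate controls were DMSO for no effect and blank wells for full effect.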 Note: nearly all actives have a fitted effect of over 45% in size. Note: potency is the fitted concentration of half-maximal effect. A digest of the protocol: (§2)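 Cells at 500/well were exposed for 48 hr to MIPE v5.0 drugs as 11-point dose curves. Viability was read by CellTiter-Glo luminescence and normalized to DMSO and empty-well controls. Activity was expressed as AUC and per-cell-line Z-AUC.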

A short description of test [5]: BET inhibitor-based combinations targeting novel dependencies in MECOM-rearranged (r) AML: HNT-34 cell line (AID 2202234).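 For viability (% of control): plate controls were vehicle wells for no effect and cell-free wells for full effect.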 Note: nearly all actives have a fitted effect of over 35% in size. Note: potency is the fitted concentration of half-maximal effect. A digest of the protocol:
as §2

A short description of test [6]: BET inhibitor-based combinations targeting novel dependencies in MECOM-rearranged (r) AML: UCSD-AML1 cell line (AID 2202235).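 For viability (% of control): series mostly up to about 46 µM; plate controls were DMSO vehicle wells for no effect and blank wells for full effect.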 Note: nearly all actives have a fitted effect of over 40% in size. Note: potency is the fitted concentration of half-maximal effect. The procedure, abridged:
as §2

The nature of test [7]: BET inhibitor-based combinations targeting novel dependencies in MECOM-rearranged (r) AML: AML-191 cell line (AID 2202236; note: nearly all actives have a fitted effect of over 35% in size; note: potency is the fitted concentration of half-maximal effect;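 for viability (% of control): plate controls were vehicle wells for no effect and wells without cells for full effect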). A digest of the protocol: as §1
Test [8] in a line: BET inhibitor-based combinations targeting novel dependencies in MECOM-rearranged (r) AML: AML-194 cell line (AID 2202237; note: nearly all actives have a fitted effect of over 40% in size; note: potency is the fitted concentration of half-maximal effect;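 for viability (% of control): plate controls were vehicle wells for no effect and wells without cells for full effect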). The procedure, abridged:
as §1

Records with an inconclusive call do not appear. Activity calls are given as the source filed them. Calls come from the whole dose curve; as a rule, active = well fitted curve in the direction sought with a large enough effect; inconclusive = small, poorly fitted or top-dose-only effect, or another doubt; inactive = no such curve, though single readings can be large; an effect the other way counts as inactive or inconclusive.

With `CCCCCN=C(N)N/N=C/c1c[nH]c2ccc(OC)cc12`, the activation in test [1] is 9.6% (inactive). Besides, the Potency was 23.5 µM (active) in test [2]; 8.33 µM (active) in test [3]; 8.33 µM (active) in test [4]; 9.34 µM (active) in test [5]; 16.6 µM (active) in test [6]; 18.6 µM (active) in test [7]. Further, in test [8], the Potency is 20.9 µM (active).

For the compound `Nc1ccn(C[C@@H](CO)OCP(=O)(O)O)c(=O)n1`, the activation in test [1] is -2.13% (inactive). The viability (in general, a read-out of living cells in per cent, often relative to untreated cells) in test [2] was 113% (inactive). The viability (% of control) was 113% [at 8.46 µM] (inactive) in test [3]; 82.3% [at 8.46 µM] (inactive) in test [5]; 104% [at 8.46 µM] (inactive) in test [6]; 91.5% [at 8.46 µM] (inactive) in test [7]; 105% [at 8.46 µM] (inactive) in test [8]. In addition, the viability, % of control in test [4] is 126% [at 8.46 µM] (inactive).

As to `CC[C@]1(O)C[C@H]2CN(CCc3c([nH]c4ccccc34)[C@@](C(=O)OC)(c3cc4c(cc3OC)N(C=O)[C@H]3[C@@](O)(C(=O)OC)[C@H](OC(C)=O)[C@]5(CC)C=CCN6CC[C@]43[C@@H]65)C2)C1`, in test [1], the activation was 54.7% (inactive). In addition, the Potency was 0.833 µM (active) in test [2]; 0.166 µM (active) in test [3]; 0.166 µM (active) in test [4]; 0.209 µM (active) in test [5]; 0.235 µM (active) in test [6]; 0.263 µM (active) in test [7]. Besides, the Potency in test [8] is 0.296 µM (active).

Regarding `CC(Oc1ccc(O)cc1)(P(=O)(O)O)P(=O)(O)O`, the activation in test [1] was -17.7% (inactive). Moreover, the viability in test [2] was 109% (inactive). Also, the Potency entry in test [3], in test [4], in test [5], in test [6], in test [7] and in test [8] was “inactive” throughout.

For the compound `c1ccc(CNc2nc(NCc3ccccc3)c3ccccc3n2)cc1`, the activation in test [1] was 44.2% (inactive). Besides, the Potency is 16.6 µM (active) in test [2]; 18.6 µM (active) in test [3]; 9.34 µM (active) in test [4]; 9.34 µM (active) in test [5]; 8.33 µM (active) in test [6]; 9.34 µM (active) in test [7]. Besides, in test [8], the Potency was 9.34 µM (active).
